According to PubChem BioAssay (EPA / NIEHS):
Calls of active or inactive are those of the source. How the source made its calls: active means hit-call score of the fitted dose curve at least 0.9, where 1 is the maximum; inactive means score below 0.9.

Key:
[1] = read-out: Transforming growth factor beta 1 (TGFb1), TGFB1 (gene 7040); experiment: BSK_KF3CT_TGFb1: BioMAP Diversity Plus: KF3CT Assay for Transforming growth factor beta 1 (TGFb1) Biomarker Activity (AID 2283072); conditions: primary human keratinocytes with fibroblasts; actives raise or lower the signal
Method in brief: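 KF3CT co-culture (keratinocytes + fibroblasts), 24 h exposure → TGF-b1 ELISA → bidirectional fit, DMSO = baseline. Parallel SRB total-protein staining (0.1% SRB, 10% TCA fixation, 560 nm) for cytotoxicity.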

[2] = read-out: urokinase plasminogen activator (uPA), PLAU (gene 5328); experiment: BSK_KF3CT_uPA: BioMAP Diversity Plus: KF3CT Assay for urokinase plasminogen activator (uPA) Biomarker Activity (AID 2283075); conditions: primary human keratinocytes with fibroblasts; actives raise or lower the signal
Method in brief: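 ELISA read-out of uPA 24 h after dosing human skin keratinocytes co-cultured with foreskin fibroblasts. Signal change fitted both ways relative to DMSO; sulforhodamine B on parallel cultures marks overt cytotoxicity.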

CD40, CD40 (gene 958) [3] = experiment: BSK_LPS_CD40: BioMAP Diversity Plus: LPS Assay for CD40 Biomarker Activity (AID 2283076); conditions: primary human HUVEC with PBMC; actives raise or lower the signal
Method in brief: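 ELISA readout of CD40 in HUVEC/PBMC co-culture (BSK_LPS system), 24 h post-dosing; bidirectional curve fit, DMSO baseline; parallel SRB total-protein staining for cytotoxicity.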

[4] = read-out: E-selectin (Homo sapiens) (UniProt P16581); experiment: BSK_LPS_Eselectin: BioMAP Diversity Plus: LPS Assay for Eselectin Biomarker Activity (AID 2283077); conditions: primary human HUVEC with PBMC; actives raise or lower the signal
Method in brief: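 ELISA readout of E-selectin, 24 h post-dose, HUVEC + PBMC co-culture (LPS system). Gain or loss of signal vs DMSO baseline, bidirectional fit.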

[5] = read-out: Interleukin-8 (IL8), CXCL8 (gene 3576); experiment: BSK_LPS_IL8: BioMAP Diversity Plus: LPS Assay for Interleukin-8 (IL8) Biomarker Activity (AID 2283078); conditions: primary human HUVEC with PBMC; actives raise or lower the signal
Method in brief: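 HUVEC + PBMC co-culture, LPS-activated; test chemicals dosed, IL-8 read by ELISA at 24 h. Bidirectional curve fit vs DMSO baseline (gain or loss of signal).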

[6] = BSK_LPS_SRB: Viability Assessment in the BioMAP Diversity Plus: LPS Assay (AID 2283079); conditions: primary human HUVEC with PBMC;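 further: total protein by sulforhodamine B absorbance as a cytotoxicity measure; measured one day after compound addition; fitted in both directions against DMSO so loss or gain of signal counts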
Method in brief: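 HUVEC + PBMC co-culture, LPS-stimulated; compound 24 h. 10% TCA fix, 0.1% SRB stain, A560. Bidirectional fit vs DMSO.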

[7] = read-out: Interleukin-1 alpha (IL1a), IL1A (gene 3552); experiment: BSK_LPS_IL1a: BioMAP Diversity Plus: LPS Assay for Interleukin-1 alpha (IL1a) Biomarker Activity (AID 2283080); conditions: primary human HUVEC with PBMC; actives raise or lower the signal
Method in brief: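 HUVEC/PBMC co-culture, LPS system; 24 h after dosing; IL-1a by ELISA; gain or loss of signal fitted bidirectionally vs DMSO baseline.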

[8] = read-out: Monocyte Chemoattractant Protein-1 (MCP1), CCL2 (gene 6347); experiment: BSK_LPS_MCP1: BioMAP Diversity Plus: LPS Assay for Monocyte Chemoattractant Protein-1 (MCP1) Biomarker Activity (AID 2283081); conditions: primary human HUVEC with PBMC; actives raise or lower the signal;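 on AC50: secreted MCP-1 protein quantified by ELISA in culture supernatant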
Method in brief: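 ELISA read-out of MCP-1 after 24 h chemical dosing of a human umbilical vein endothelial cell/peripheral blood mononuclear cell co-culture stimulated with LPS. Gain or loss of signal fitted relative to DMSO controls.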

[9] = BSK_LPS_PGE2: BioMAP Diversity Plus: LPS Assay for Prostaglandin E2 (PGE2) Biomarker Activity (AID 2283082); conditions: primary human HUVEC with PBMC; actives raise or lower the signal;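 on AC50: secreted prostaglandin E2 measured by ELISA in LPS-stimulated co-culture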
Method in brief: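 Compounds were added to the LPS co-culture of endothelium and PBMC, and PGE2 was measured by ELISA after 24 h. Responses in either direction were fitted with DMSO as baseline.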

[10] = read-out: Macrophage colony-stimulating factor (MCSF), CSF1 (gene 1435); experiment: BSK_LPS_MCSF: BioMAP Diversity Plus: LPS Assay for Macrophage colony-stimulating factor (MCSF) Biomarker Activity (AID 2283083); conditions: primary human HUVEC with PBMC; actives raise or lower the signal
Method in brief: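 HUVEC + PBMC co-culture (human primary), 24 h post-dose; M-CSF by ELISA; gain/loss of signal fitted bidirectionally vs DMSO baseline.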

[11] = read-out: Tissue Factor, F3 (gene 2152); experiment: BSK_LPS_TissueFactor: BioMAP Diversity Plus: LPS Assay for Tissue Factor Biomarker Activity (AID 2283084); conditions: primary human HUVEC with PBMC; actives raise or lower the signal
Method in brief: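 HUVEC/PBMC co-culture, LPS-activated; CD142 ELISA read 24 h post-dose; bidirectional curve fit vs DMSO negative control.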

[12] = read-out: Tumor necrosis factor (Homo sapiens) (UniProt P01375); experiment: BSK_LPS_TNFa: BioMAP Diversity Plus: LPS Assay for Tumour Necrosis Factor alpha (TNFa) Biomarker Activity (AID 2283085); conditions: primary human HUVEC with PBMC; actives raise or lower the signal;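 on AC50: TNFa protein level quantified by ELISA in the co-culture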
Method in brief: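 Cells (umbilical vein endothelium plus peripheral blood mononuclear cells) were dosed with chemical, incubated 24 h, then TNFa was quantified by ELISA; values derive from bidirectional fitting with DMSO as baseline.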

[13] = read-out: Vascular cell adhesion molecule 1 (VCAM1), VCAM1 (gene 7412); experiment: BSK_LPS_VCAM1: BioMAP Diversity Plus: LPS Assay for Vascular cell adhesion molecule 1 (VCAM1) Biomarker Activity (AID 2283086); conditions: primary human HUVEC with PBMC; actives raise or lower the signal
Method in brief: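 Cells are dosed in an LPS-stimulated endothelial/mononuclear co-culture and, after 24 h, VCAM-1 is quantified by ELISA. Activity in either direction is fitted relative to the DMSO negative control.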

CD38, CD38 (gene 952) = experiment: BSK_SAg_CD38: BioMAP Diversity Plus: SAg Assay for CD38 Biomarker Activity (AID 2283087); conditions: primary human HUVEC with PBMC; actives raise or lower the signal
Method in brief: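 CD38 quantified by ELISA (fluorescence) in a superantigen-activated endothelial cell–PBMC co-culture at 24 h post-dose. Activity fitted in both directions relative to DMSO; parallel SRB and Alamar Blue cytotoxicity read-outs.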

CD40, CD40 (gene 958) [14] = experiment: BSK_SAg_CD40: BioMAP Diversity Plus: SAg Assay for CD40 Biomarker Activity (AID 2283088); conditions: primary human HUVEC with PBMC; actives raise or lower the signal
Method in brief: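 HUVEC/PBMC co-culture, 24 h post-dose; CD40 by ELISA, fluorescence intensity; bidirectional fit vs DMSO negative control.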

CD69, CD69 (gene 969) = experiment: BSK_SAg_CD69: BioMAP Diversity Plus: SAg Assay for CD69 Biomarker Activity (AID 2283089); conditions: primary human HUVEC with PBMC; actives raise or lower the signal;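 on AC50: cell surface CD69 protein quantified by ELISA with fluorescence detection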
Method in brief: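 Primary human vascular co-culture (umbilical vein endothelium with peripheral blood mononuclear cells) exposed to test chemical for 24 h. CD69 levels quantified by fluorescence ELISA; DMSO served as negative control for bidirectional fitting.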

[15] = read-out: Monocyte Chemoattractant Protein-1 (MCP1), CCL2 (gene 6347); experiment: BSK_SAg_MCP1: BioMAP Diversity Plus: SAg Assay for Monocyte Chemoattractant Protein-1 (MCP1) Biomarker Activity (AID 2283090); conditions: primary human HUVEC with PBMC; actives raise or lower the signal
Method in brief: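 Values derive from bidirectional fitting of ELISA-measured MCP1 against DMSO controls. Readings were taken 24 h after dosing human vascular endothelial cells co-cultured with peripheral blood mononuclear cells under superantigen stimulation.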

[16] = read-out: Matrix Metallopeptidase 9 (MMP9), MMP9 (gene 4318); experiment: BSK_KF3CT_MMP9: BioMAP Diversity Plus: KF3CT Assay for Matrix Metallopeptidase 9 (MMP9) Biomarker Activity (AID 2283074); conditions: primary human keratinocytes with fibroblasts; actives raise or lower the signal;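 on AC50: MMP9 protein level quantified by ELISA in the co-culture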
Method in brief: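 MMP-9 quantified by ELISA after 24 h chemical treatment of primary human skin keratinocyte/fibroblast co-cultures; gain or loss fitted against DMSO, with parallel SRB staining (0.1% SRB, 560 nm) for overt cytotoxicity.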

[17] = read-out: C-C motif chemokine 2 (Homo sapiens) (UniProt P13500); experiment: BSK_KF3CT_MCP1: BioMAP Diversity Plus: KF3CT Assay for Monocyte Chemoattractant Protein 1 (MCP1/CCL2) Biomarker Activity (AID 2283073); conditions: primary human keratinocytes with fibroblasts; actives raise or lower the signal
Method in brief: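 KF3CT skin co-culture (keratinocytes/foreskin fibroblasts), 24 h post-dose; MCP-1 by ELISA; gain/loss of signal fit bidirectionally vs DMSO baseline.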

Measured: AC50

Tumor necrosis factor (Homo sapiens), sequence (P01375 whole entry, looked up): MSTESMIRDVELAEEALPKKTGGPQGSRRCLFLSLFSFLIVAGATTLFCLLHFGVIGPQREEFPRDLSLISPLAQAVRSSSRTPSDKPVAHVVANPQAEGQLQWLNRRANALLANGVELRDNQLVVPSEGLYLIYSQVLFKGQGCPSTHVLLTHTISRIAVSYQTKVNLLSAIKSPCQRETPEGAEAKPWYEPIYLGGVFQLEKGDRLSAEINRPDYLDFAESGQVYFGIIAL
E-selectin (Homo sapiens), sequence (P16581 whole entry, looked up): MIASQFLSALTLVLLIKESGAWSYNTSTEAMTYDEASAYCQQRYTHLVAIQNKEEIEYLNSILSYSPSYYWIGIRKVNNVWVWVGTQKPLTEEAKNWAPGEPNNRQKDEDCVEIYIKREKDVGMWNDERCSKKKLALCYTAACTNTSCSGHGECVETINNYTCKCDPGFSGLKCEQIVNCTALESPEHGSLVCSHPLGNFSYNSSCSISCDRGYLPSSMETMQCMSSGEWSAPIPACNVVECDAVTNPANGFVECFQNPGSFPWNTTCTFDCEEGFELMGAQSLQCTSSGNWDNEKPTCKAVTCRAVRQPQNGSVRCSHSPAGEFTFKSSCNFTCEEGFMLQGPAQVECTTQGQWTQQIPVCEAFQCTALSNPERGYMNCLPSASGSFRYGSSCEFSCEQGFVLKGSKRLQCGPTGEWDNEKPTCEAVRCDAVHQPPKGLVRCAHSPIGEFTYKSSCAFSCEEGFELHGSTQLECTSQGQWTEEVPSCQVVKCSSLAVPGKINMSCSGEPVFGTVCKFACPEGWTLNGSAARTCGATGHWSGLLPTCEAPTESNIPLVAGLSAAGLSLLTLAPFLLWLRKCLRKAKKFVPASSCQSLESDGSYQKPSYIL

c1ccc2c(c1)oc1ccccc12
not listed: [16] | [17]
inactive: all other assays above

N#CC(Br)(Br)C(N)=O
not listed: [16] | [17]
inactive: all other assays above

Nc1ccc(Oc2ccc(N)cc2)cc1
active: [9] 12.7 µM
not listed: [17]
inactive: all other assays above

O=C1CCCO1
not listed: [16] | [17]
inactive: all other assays above

Clc1ccc(C(c2ccc(Cl)cc2)C(Cl)(Cl)Cl)cc1
active: [1] 14.8 µM | [16] 11 µM | [2] 20.1 µM | CD40, CD40 (gene 958) [3] 20 µM | [4] 31.7 µM | [5] 27.4 µM | [6] 28.9 µM | [7] 14.6 µM | [8] 33.1 µM | [10] 19.5 µM | [11] 38.7 µM | [12] 24.8 µM | [13] 28.7 µM | CD40, CD40 (gene 958) [14] 23.2 µM | CD69, CD69 (gene 969) 25.5 µM | [15] 30 µM
inactive: [9]

Nc1ccc(Cl)cc1N
active: [4] 4.45 µM | [9] 10 µM | [10] 2.96 µM | [13] 3.62 µM | CD38, CD38 (gene 952) 6.44 µM | CD69, CD69 (gene 969) 3.65 µM
not listed: [15] | [16] | [17]
inactive: all other assays above

ClC1=C(Cl)C2(Cl)C3C(Cl)C=CC3C1(Cl)C2(Cl)Cl (stereo not given)
active: [1] 14 µM | [2] 31 µM | CD40, CD40 (gene 958) [3] 30.9 µM | [4] 30.6 µM | [5] 31.6 µM | [6] 29.5 µM | [7] 30 µM | [8] 31.4 µM | [10] 29.5 µM | [11] 32.2 µM | [12] 33.5 µM | [13] 33.7 µM | CD38, CD38 (gene 952) 32.6 µM | CD40, CD40 (gene 958) [14] 25.7 µM | CD69, CD69 (gene 969) 31.8 µM | [15] 31.6 µM
inactive: [9]

CCC(C)c1ccc(O)cc1 (stereo not given)
active: [9] 4.17 µM
not listed: [11] | [15] | [16]
inactive: all other assays above

Clc1ccccc1Cl
not listed: [16]
inactive: all other assays above

c1ccc(C2CO2)cc1 (stereo not given)
not listed: [11] | [15] | [16] | [17]
inactive: all other assays above

Clc1ccc(Cl)c(Cl)c1
not listed: [16] | [17]
inactive: all other assays above

CNC(=O)Oc1cccc2c1OC(C)(C)C2
not listed: [11] | [15] | [17]
inactive: all other assays above

CCCCCCCCCCCCCN1CC(C)OC(C)C1 (stereo not given)
not listed: [16]
inactive: all other assays above

CN(C)c1ccc(C(=O)c2ccc(N(C)C)cc2)cc1
active: [1] 5.11 µM | CD40, CD40 (gene 958) [3] 17 µM | [5] 6.12 µM | [6] 13.4 µM | [9] 2.63 µM | [13] 14.4 µM | CD38, CD38 (gene 952) 20 µM
not listed: [17]
inactive: all other assays above

CCOc1cccc(C2(N3CCN(c4ccccc4)CC3)CCC(C)CC2)c1 (stereo not given)
not listed: [16]
inactive: all other assays above
